The list is not random: actives were taken first. Their share in the collection is about 2.9%.
B2AR arrestin = agonists driving beta-arrestin recruitment to human beta2-adrenergic receptor. AID 492947. Potency, µM (highest dose often 46.1 µM), hits mostly activators. beta-arrestin recruitment to beta2AR, cell-based reporter. P07550. 330,000 tested, 0.02% active; active = well fitted activation curve with a large enough effect; inconclusive = small, poorly fitted or top-dose-only effect; also: nearly all actives have a fitted effect of over 65% in size
TSHR antagonist = blocks TSH signaling through the human TSH receptor; P16473; TSHR-expressing cells, TSH-stimulated cAMP HTRF, 2 h; stronger effect = lower value; activity change, negative = inhibition, % at 11.5 µM; 330,000 tested, 0.2% active;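 active = activity change below a set negative limit, meaning inhibition stronger than a set level, cut at about -70% in these data; inconclusive = activity change between two set negative limits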
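Freshly harvested TSHR cells receive pin-tooled compound, then EC80 TSH at 4nM final. After 2 hours at 37 deg C, antibody in lysis buffer and cAMP-d2 are added; 30 minutes at ambient temperature precede the HTRF read.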
D3 ag = agonists of human D3 dopamine receptor. P35462. D3R DiscoveRx beta-arrestin cells, luminescence, 90 min. max activation, %. 410,000 tested, 0.58% active. AID 652048; in the data active = max activation above about 30%
Target sequence (P35462 whole entry, looked up): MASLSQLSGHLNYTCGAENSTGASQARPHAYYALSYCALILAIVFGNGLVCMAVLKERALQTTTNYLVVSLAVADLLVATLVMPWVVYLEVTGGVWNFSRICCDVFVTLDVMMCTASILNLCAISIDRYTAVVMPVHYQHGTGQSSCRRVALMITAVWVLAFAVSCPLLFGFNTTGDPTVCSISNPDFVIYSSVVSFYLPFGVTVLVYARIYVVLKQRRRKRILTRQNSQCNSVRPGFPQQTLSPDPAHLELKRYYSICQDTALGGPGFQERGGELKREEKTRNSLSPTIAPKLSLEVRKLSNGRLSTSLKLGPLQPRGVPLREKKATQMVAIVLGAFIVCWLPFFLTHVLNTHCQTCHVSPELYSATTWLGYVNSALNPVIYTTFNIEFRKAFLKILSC
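Agonist mode: compounds and dopamine controls were applied to plated cells for 90 min at 37 degrees C after an overnight attachment at 1500 cells/well. Luminescent read-out followed 30 - 60 minutes at room temperature with DiscoveRx detection reagent.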
DRD3 antagonist = blocks the human D3 dopamine receptor; D3R cells, DiscoveRx beta-arrestin luminescence, antagonist mode; stronger effect = lower value; AID 652054; 360,000 tested, 2.5% active; max response, negative = inhibition, %; in the data active = max response below about -50%; inconclusive = no clear call, values can overlap the other calls
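Cells plated overnight at 1500 cells/well, then exposed to library compounds with dopamine controls for 90 minutes at 37 degrees C. DiscoveRx reagent added for 30–60 minutes at room temperature; luminescence read, quantitative HTS format.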
Each line names hits and unclear results; the compound was inactive in the other large screens.

COc1ccccc1N1CCN(Cc2cc(=O)oc3ccccc23)CC1	none (no result: B2AR arrestin, TSHR antagonist)
CC1CCN(CCCNC(=O)c2ccc3c(=O)n(Cc4ccc(Cl)cc4)c(=S)[nH]c3c2)CC1	none
Cc1ccc(Cl)cc1N1CCN(C(=O)C2CCN(Cc3nc(-c4cccc(Cl)c4)oc3C)CC2)CC1	none (no result: B2AR arrestin, TSHR antagonist, DRD3 antagonist)
CCCCNc1c(-c2ccc(-c3ccc(OC)cc3)c(OC)c2)nc2ccccn12	D3 ag 102
O=C(NCc1cccs1)C1CCN(C(=O)N2CCOc3ccccc32)CC1	none (no result: B2AR arrestin, TSHR antagonist, DRD3 antagonist)
COc1cc(OC)c(OC)cc1CN1CCN(c2ccccc2OC)CC1	DRD3 antagonist -66
C(=C\c1ccccc1)/CN1CCN(C(c2nnnn2C2CCCC2)C2CC2)CC1 (centres undefined)	DRD3 antagonist inconclusive (no result: B2AR arrestin, TSHR antagonist)
O=C(CCl)NCCNC(=O)c1cc(OCC(F)(F)F)ccc1OCC(F)(F)F	none
COc1ccccc1NC(=O)C(Cc1ccccc1)NS(=O)(=O)c1cccc2nsnc12 (centres undefined)	none (no result: B2AR arrestin, TSHR antagonist, DRD3 antagonist)
CCOc1ccc(C(=O)C(CN2CCOCC2)c2ccccc2)cc1 (centres undefined)	none
COc1cc(CNCCN2CCOCC2)ccc1OCc1cccc(Cl)c1	none
CSCCC(NC(=O)c1cccc([N+](=O)[O-])c1)c1nc2ccccc2[nH]1 (centres undefined)	DRD3 antagonist -53
COc1cc(C(=O)N2CCN(CCc3ccccn3)CC2)cc(OC)c1OC	none (no result: B2AR arrestin, TSHR antagonist, DRD3 antagonist)
COCC(=O)Nc1c(C(=O)Nc2cccc(OC)c2)oc2ccccc12	none
COc1cc2[nH]c(C(=O)NCc3ccccc3)cc2c(OC)c1OC	DRD3 antagonist -105
CCN(CC)CCNC(=O)c1cc2c(=O)n(C)c3cc(Cl)ccc3c2s1	none (no result: B2AR arrestin, TSHR antagonist, DRD3 antagonist)
CCc1cccc(NC(=O)CSc2nncn3c2cc2sccc23)c1	none (no result: B2AR arrestin, TSHR antagonist, DRD3 antagonist)
CCN(CC)CCCNC(=O)CC1Sc2ccccc2NC1=O (centres undefined)	DRD3 antagonist -51
CCc1ccc(-c2cc3c(N4CCN(c5ccccc5)CC4)nccn3n2)cc1	none (no result: B2AR arrestin, TSHR antagonist, DRD3 antagonist)
Cn1c(SCc2nc(-c3ccccc3)no2)nnc1-c1cccs1	D3 ag 32
Cc1cnc(C=O)c2cccc([N+](=O)[O-])c12	DRD3 antagonist -77 (no result: B2AR arrestin, TSHR antagonist)
Cc1ccnc(NC(c2cccnc2)c2ccc3cccnc3c2O)c1 (centres undefined)	DRD3 antagonist inconclusive
CCC(C)NC(=O)c1cc(C)no1 (centres undefined)	DRD3 antagonist -64
CCn1c(=NC(=O)c2ccc(N3C(=O)CCC3=O)cc2)sc2c(OC)ccc(OC)c21	DRD3 antagonist -76.5
O=C(NNC(=S)Nc1cccc(C(F)(F)F)c1)c1ccccc1Cl	none
CN1CCN(C2=Nc3ccccc3Oc3ccc(Cl)cc32)CC1	DRD3 antagonist -110
Cc1cccc(NC(=O)c2sc(-n3nc(C)c(Cc4ccc5c(c4)OCO5)c3C)nc2C)c1C	none (no result: B2AR arrestin, TSHR antagonist, DRD3 antagonist)
O=C(/C=C/c1cc(Br)ccc1F)OCC(=O)N1CCOCC1	none
COc1ccccc1CNCC(=O)NCc1ccc(C)cc1	DRD3 antagonist -87
COc1ccc(C2C(C(N)=O)=C(C)Nc3nc(CCCO)nn32)c(OC)c1 (centres undefined)	none (no result: B2AR arrestin, TSHR antagonist, DRD3 antagonist)
Cc1ccc(/C=C2\SC(=S)N(/N=C/c3cc([N+](=O)[O-])ccc3O)C2=O)o1	DRD3 antagonist -75
COCC(=O)N1CCCC(C)(C(=O)Nc2cccc(Oc3ccccc3)c2)C1 (centres undefined)	D3 ag 49 (no result: B2AR arrestin, TSHR antagonist)
O=C(c1ccco1)N1CCN(CC(O)COc2ccc3oc4ccccc4c3c2)CC1 (centres undefined)	D3 ag 41
O=C(O)c1ccccc1-c1ccc(C=c2sc3nc4cc(Br)cnc4n3c2=O)o1	DRD3 antagonist -55 (no result: B2AR arrestin, TSHR antagonist)
COCCNC(=O)c1cc2c(c(-c3cccc(-c4cc5ccccc5o4)c3)n1)[C@@H](CCO)N(S(=O)C(C)(C)C)C2 (some centres undefined)	none (no result: B2AR arrestin, TSHR antagonist)
COc1ccc(-n2cnnc2SCC(=O)Nc2cc(C(C)(C)C)nn2-c2ccccc2)cc1	DRD3 antagonist -56
COc1cc([N+](=O)[O-])ccc1NC(=O)NCc1cccnc1	TSHR antagonist -76
CCCCC(=O)Nc1nc2ccc3nc(C)sc3c2s1	DRD3 antagonist -80
CCOc1ccc(NC(=O)CCN2CCN(c3ccccc3)CC2)cc1	DRD3 antagonist -52
CCc1ccc(-c2cc(C(=O)N/N=C/c3ccco3)[nH]n2)cc1	none
CNCCOc1ccc(Cl)c(Cl)c1	DRD3 antagonist -61.6
COc1cc2c(cc1OC)[C@@H]1O[C@](CCCCN3C(=O)c4ccccc4C3=O)(C2)Oc2cc(C)n(-c3ccccc3)c(=O)c21	none (no result: TSHR antagonist, D3 ag, DRD3 antagonist)
Cc1ccc(C2CC(C(F)(F)F)n3nc(C(=O)NCc4c(C)nn(C)c4C)c(Cl)c3N2)cc1 (centres undefined)	D3 ag 34
COc1cc2[nH]cc(C(=O)NCc3ccccc3)c(=O)c2cc1OC	none
COc1cccc(CNC(=O)Cn2nc(C)n3c(cc4cc(C)ccc43)c2=O)c1OC	none (no result: B2AR arrestin, TSHR antagonist, DRD3 antagonist)
CCc1ccc(OCC(=O)N(Cc2ccco2)Cc2ccccc2Cl)cc1	none (no result: B2AR arrestin, TSHR antagonist, DRD3 antagonist)
COc1ccccc1N1CCN(Cc2ccc(Br)o2)CC1	DRD3 antagonist -81
CCOC(=O)c1cnc(-n2nc(C)cc2C)nc1NC(C)c1ccccc1 (centres undefined)	DRD3 antagonist -59
Nc1nonc1-n1nnc(C(=O)N/N=C/c2cccc(Cl)c2)c1CSc1ccccc1	D3 ag 39
CN(CCCN1c2ccccc2CCc2ccccc21)CC(=O)c1ccc(Cl)cc1	none (no result: B2AR arrestin, TSHR antagonist, DRD3 antagonist)
COc1ccc(Cl)cc1NC(=O)C(=O)NCc1ccc(Cl)cc1	none (no result: B2AR arrestin, TSHR antagonist, DRD3 antagonist)
CN(C/C=C/c1ccccc1)Cc1cccc2ccccc12	DRD3 antagonist -100
Cc1cccc(C)c1C(=NCCCN(C)C)c1ccccc1	DRD3 antagonist -78
Cc1oc(-c2cccc(Cl)c2)nc1CN1CCC(C(=O)N2CCN(c3ccccc3F)CC2)CC1	DRD3 antagonist -63
COc1cccc(NC(=O)[C@H](NC(=O)[C@@H]2Cc3ccccc3CN2)c2ccccc2)c1	DRD3 antagonist -92.1
OC(CNCC1COc2ccccc2O1)COc1ccc(Cl)cc1 (centres undefined)	DRD3 antagonist -80
CCCCN(C(=O)C1CCC(CNS(=O)(=O)c2cccc3nsnc23)CC1)c1ccccc1 (centres undefined)	none (no result: B2AR arrestin, TSHR antagonist, DRD3 antagonist)
COC(=O)Cn1c(=NC(=O)c2ccc3c(c2)OCCO3)sc2ccccc21	none (no result: B2AR arrestin, TSHR antagonist, DRD3 antagonist)
CC(C)Oc1cccc(NC(=O)C2(C)CCCN(C)C2)c1 (centres undefined)	none (no result: B2AR arrestin, TSHR antagonist)
CCCN(C(=O)CSc1nnc(-c2ccncc2)n1CCC)c1c(N)n(Cc2ccccc2)c(=O)[nH]c1=O	none (no result: B2AR arrestin, TSHR antagonist)
CCOc1ccccc1N1CCN(Cc2ccco2)CC1	none
C=CCn1c(=O)/c(=C/c2cc(OC)c(OC)c(OC)c2)s/c1=C(/C#N)c1nc2ccccc2n1C	DRD3 antagonist -50.9
Cc1ccc(Nc2ncnc3c2nnn3Cc2ccccc2)cc1	D3 ag 30
Cc1c(C(=O)NCc2ccccc2C(F)(F)F)sc(=O)n1Cc1cccc(C(F)(F)F)c1	DRD3 antagonist -55 (no result: B2AR arrestin, TSHR antagonist)
COc1ccc(Oc2cc(C)c3ccccc3n2)cc1	D3 ag 30
COc1ccc(CN2CCC(C(=O)NC(c3ccc4c(c3)OCO4)c3ccccn3)CC2)cc1 (centres undefined)	none (no result: B2AR arrestin, TSHR antagonist)
CSc1ccc(N2CCN(CCCNC(=O)Nc3ccccc3F)CC2)cc1	D3 ag 31, DRD3 antagonist inconclusive
Cc1cccc(C)c1C(O)c1ncc(-c2cccc(C(F)(F)F)c2)[nH]1 (centres undefined)	DRD3 antagonist -61 (no result: B2AR arrestin, TSHR antagonist)

Source: PubChem
